# Results published in the OligoGym collection.
# Target: CNGB1
# Test: pooled miR-30 sensor sort-seq; sequence = guide strand
# Settings: shRNA
# Also: reference of the scale not given here.
row,Sequence,sensor-assay potency score (higher = more potent)
1,TTTGAACTTGCAGCAGAGCATG,-1.2
2,TTTCTTCCGGAGTAACTTCTGA,-0.522
3,TGGGCTGGTACTGACATCCTGG,-0.698
4,TTCTTGCACACATAGTCGTTGG,-0.837
5,TTTGCTAACGATGTTGTAGTTC,0.184
6,TAGGTAATCCATCAGCAGCCAG,-1.07
7,TAAGCTGGAACCACCTCTGTAC,0.05
8,TTGTAGTTCACGTCGATGGCGA,-0.201
9,TTTCTCTGTCCGCTCCTTGAAG,-0.823

# Target: CNN2
# Test: as above
# Settings: shRNA
row,Sequence,sensor-assay potency score (higher = more potent)
1,TGTCACACTTGTCGGTTCCCAG,-0.793
2,TTGGTATCATAGATGTGCCGCC,-0.285
3,TAGCTTGTTCATGAGTGTGCAT,-0.436
4,TTGCGTTTGGTCCACAGTCGTA,-1.13
5,TTTCTTTTGTGAATACTTCCTG,0.659
6,TCTGTTGGTCTGAAGGTCCTAG,0.303
7,AATACTTCCTGAAACTTGCGGG,0.259
8,TTGACTGGCAGCACTGAACGGG,-0.107
9,TGGCTGGCACACTTGTTCGTGC,-1.46
10,TAAGATAGTTCCATCCTTCAGG,-0.219
11,TAGCACTCTCTCCACTGTCCTT,-0.91
12,TCATAGAGATGCCTTCTCGTGC,-0.57
13,TGTAGCTTGTTCATGAGTGTGC,0.544
14,TTGTCGGTTCCCAGCTTGGTAT,-1.75
15,TCATATTTGGACAGGAGCCGGT,-0.85
16,TAGAGATGCCTTCTCGTGCCGT,-0.0875
17,TTGGGGTCATATATCTGCCGGC,-0.73
18,TATTTCACATTATCTCACGGAG,-0.296
19,TTCTTTTGTGAATACTTCCTGA,-0.256
20,TTGGACAGGAGCCGGTTCTTGA,-0.733
21,TTGGACAGGTTTTCTAGCTGGT,0.325
